This is a sample that favours compounds with a hit; in the whole collection about 1.8% have one here.
HTR2A ag: mouse Htr2a agonists via beta-arrestin recruitment, primary screen, cell-based, luminescence; 5-hydroxytryptamine receptor 2A (Mus musculus), P35363; CHO-K1 mHTR2A beta-arrestin complementation; percent of 30 µM serotonin response; activation, % at 7.6 µM; 0.66% of 360,000 active;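 active = activation above a run cutoff, the mean activation of all tested compounds plus 3 SD, cut at about 14% in these data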;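 also: 0% = plate median of compound wells and 100% = 30 µM serotonin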
Target sequence (P35363 whole entry, looked up): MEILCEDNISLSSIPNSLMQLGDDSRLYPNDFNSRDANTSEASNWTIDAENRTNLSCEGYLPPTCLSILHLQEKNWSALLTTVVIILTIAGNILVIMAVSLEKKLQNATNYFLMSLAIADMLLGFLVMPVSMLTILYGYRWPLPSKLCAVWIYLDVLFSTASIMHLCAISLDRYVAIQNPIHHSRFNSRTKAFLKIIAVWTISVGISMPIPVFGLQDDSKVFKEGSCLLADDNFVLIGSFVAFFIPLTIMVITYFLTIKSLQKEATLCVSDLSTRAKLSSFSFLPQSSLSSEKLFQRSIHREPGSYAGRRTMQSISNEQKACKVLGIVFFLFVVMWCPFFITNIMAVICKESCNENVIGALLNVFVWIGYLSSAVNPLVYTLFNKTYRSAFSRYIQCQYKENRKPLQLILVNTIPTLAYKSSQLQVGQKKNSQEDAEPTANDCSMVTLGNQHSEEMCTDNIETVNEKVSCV
bovine MsrA act: bovine MsrA enzyme activators, primary screen, biochemical, absorbance, HTS; Methionine sulfoxide reductase A (Bos taurus); activation, % at 10.6 µM; purified bovine MsrA, absorbance read-out; 0.3% of 360,000 active; in the data active = activation above about 7.5%;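 also: 0% = vehicle and 100% = reference activator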
NPR2 activator: human GC-B receptor activators, primary screen, HEK293 GC-B cells, cGMP TR-FRET, EC30 CNP; Atrial natriuretic peptide receptor 2 (Homo sapiens), P20594; 0% at EC30 CNP, 100% saturating CNP; activation, % at 10 µM; 0.11% of 370,000 active; AID 1920062, 2024;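 active = activation at 10 µM reaching about 35% in either raw or pattern-adjusted values, limit read from the data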
NPR1 activator: GC-A stimulated cGMP production enhancers – HEK293 GC-A cells, cGMP TR-FRET, EC30 ANP, primary screen; Atrial natriuretic peptide receptor 1 (Homo sapiens), P16066; 0% at EC30 ANP, 100% saturating ANP; activation, % at 10 µM; 0.14% of 370,000 active; AID 1671463, 2021; in the data active = activation above about 40%
MsrA inhibitor: bovine MsrA enzyme inhibitors, primary screen, biochemical, absorbance, HTS. AID 651718, 2012. purified bovine MsrA, absorbance read-out. inhibition, % at 15.5 µM. 0.75% of 360,000 active; in the data active = inhibition above about 4.5%;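 also: 0% = vehicle wells with enzyme and 100% = reference inhibitor wells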
* = called active by the depositor; nt = no result shown.

SMILES	HTR2A ag	bovine MsrA act	NPR2 activator	NPR1 activator	MsrA inhibitor
CCC1(O)C(=O)OCc2c1cc1n(c2=O)Cc2cc3cc(O)ccc3nc2-1 (stereo not given)	4.2	-0.5	-0.2	56.5*	4.1
COc1ccc(-n2c(SCC(=O)Nc3cc(C)on3)nc3c(c2=O)SCC3)cc1	1.4	-7.8	1.3	4.7	-0.2
CC1(C)Cc2c(C#N)c(SCc3ccccc3)nc(N3CCOCC3)c2CO1	-2.6	-10.3	51.7*	21.2	-0.1
CCCn1c(N)c(Sc2ccccc2)c(=O)n(CCC)c1=O	18.3*	-1.0	7.4	3.6	-1.0
Cc1cccc(-c2nnc(SCc3cccc4ccccc34)n2-c2ccc(Cl)cc2)c1	nt	nt	-9.4	-24.0	nt
CCCC[C@H]1C2CC(OC(=O)Nc3ccccc3Cl)C(C2)[C@H]2CCCCN21 (stereo not given in full)	nt	nt	-4.6	2.0	nt
CC(C)(C)C(=O)NCCCc1nc2ccccc2n1CCCOc1ccc(Cl)cc1	-8.3	10.2*	-8.2	-3.4	-0.2
CCOc1cc(/C=C2/C(=O)ON=C2C)ccc1OCc1ccc(F)cc1	-2.7	-7.6	35.3*	42.3*	0.5
Cc1nc2c(N=Nc3ccccc3F)c(N)nn2c(N)c1C#N	0.9	-4.0	-2.5	42.7*	1.1
CCOC(=O)C1=C(C)NC(C)=C(C(=O)OC)C1c1cccc(Cl)c1Cl (stereo not given)	1.3	-5.6	-10.7	-19.7	0.9
CCC(C)Sc1cc(-c2nc3ccc(Cl)cn3c2NC2CCCCC2)ccc1OC (stereo not given)	5.4	-6.6	29.1	39.9	0.4
O=c1[nH]cnc2c1sc1nc(C(F)F)cc(-c3ccccc3)c12	1.6	-5.4	-9.6	3.6	-0.8
O=C(O)CSc1nc(C(F)(F)F)cc(=O)n1-c1ccccc1	17.0*	1.2	2.2	1.5	-1.6
CC1CCCN(CCC(=O)c2ccccc2)C1 (stereo not given)	9.0	-4.2	-1.3	66.7*	-0.1
Cc1csc(SCC(=O)N(C)C2CCS(=O)(=O)C2)n1 (stereo not given)	3.5	0.3	90.4*	4.9	0.7
COC(=O)c1ccc2nc(-c3ccco3)c(Cc3ccc(C)cc3)n2c1	-7.2	-5.1	51.8*	44.0*	1.2
CC(=O)COc1cc2c(-c3cc4ccccc4o3)cc(=O)oc2cc1C	7.4	-0.9	4.3	2.8	7.1*
C=CCN1C(=O)[C@@H](CC(=O)N2CCCC2)[C@]2(C(=O)OCC)CCCCC/C=C/12	nt	nt	-6.8	-1.3	nt
COC(=O)[C@]12C[C@H](CC(=O)NCc3cccc4ccccc34)C(=O)N(Cc3cccc4ccccc34)C1=C[C@H](C1CCCC1)O[C@@H]2C	nt	nt	-1.3	-2.7	nt
COc1ccc(S(=O)(=O)Nc2ccc(O)c(Sc3ncn[nH]3)c2)cc1	1.5	-14.7	2.6	4.3	0.7
O=C(NN=Cc1ccc(F)cc1)C1CC1	5.3	-1.6	-8.5	2.0	0.0
c1csc(-c2nc3nc4ccccc4nc3n2Cc2ccc3c(c2)OCO3)c1	0.9	-5.5	37.8*	25.4	0.5
Cc1c(Cl)ccc2sc(NC(=O)C3CC3)nc12	-0.8	-5.3	-7.0	54.7*	-0.1
COc1cc(C[C@H](C)[C@H](C)Cc2ccc3c(c2)OCO3)ccc1O	5.0	16.4*	nt	nt	nt
COc1ccccc1/C=N/NS(=O)(=O)c1ccccc1	2.1	-1.5	-0.1	0.3	0.4
SMILES	HTR2A ag	bovine MsrA act	NPR2 activator	NPR1 activator	MsrA inhibitor
COc1ccc(/C=C\C(=O)O[C@@H]2C(O)C(O[C@@H]3OC(C)[C@H](O[C@@H]4OCC(O[C@H]5O[C@H](CO)[C@@H](O)C(O)C5O)C(O)C4O)C(O)C3O)[C@H](OC(=O)[C@]34CCC(C)(C)C[C@@H]3C3=CCC5[C@@]6(C)CC(O)C(O[C@@H]7OC(CO)C(O)[C@H](O)[C@H]7O)[C@@](C)(C(=O)O)C6CC[C@@]5(C)[C@]3(CO)CC4)O[C@H]2C)cc1 (stereo not given in full)	15.9*	-0.4	nt	nt	nt
Cc1ccc(C)c2sc(NC(=O)CN3C(=O)CCC3=O)nc12	2.0	-6.0	-2.8	6.9	-1.4
Nc1cc(=O)[nH]c(SCc2cccc3ccccc23)n1	-0.6	-0.1	-1.8	-4.4	-0.6
c1nc(NCC2CCCOC2)c2cc(-c3ccc4c(c3)OCO4)ccc2n1 (stereo not given)	nt	nt	-8.6	-0.8	nt
Fc1c(F)c(F)c(/C=N/NC(=S)Nc2cccnc2)c(F)c1F	4.4	-0.1	0.8	58.1*	2.0
CCCCSc1nc2c([nH]1)c(=S)n(C)c(=O)n2C	2.3	-5.5	37.0*	33.9	1.6
COC1=C(c2ccccc2)C(=O)c2ccccc2C1=O	-1.8	-1.9	3.9	1.8	4.4
COc1ccc(-c2[nH]ncc2N=Nc2cc(C)cc(C)c2)cc1	0.8	0.9	55.1*	-1.1	0.7
O=C(Nc1ccc(F)cc1)OCc1cn(Cc2cccc(F)c2)nn1	nt	nt	-4.6	2.2	nt
COCc1cc(C)nc(OCC(=O)N/N=C/c2ccc(O)cc2O)c1C#N	1.1	-3.4	-0.2	4.7	4.5*
CC(C)CNC(=O)OCc1cn(Cc2ccc(F)cc2F)nn1	nt	nt	-2.9	0.7	nt
CN(C)CCCNc1nc(N)c([N+](=O)[O-])c(NCCO)n1	-2.1	-1.7	-2.4	2.1	3.1
Cn1c(=S)c2[nH]c(SCCC(C)(C)C)nc2n(C)c1=O	6.9	-9.4	50.2*	44.1*	1.1
N#C/C(=C/c1ccc(-c2ccc([N+](=O)[O-])cc2)o1)c1nnc(N2CCOCC2)n1-c1ccccc1	1.4	-5.8	33.2	32.3	-0.4
CCN(CC)S(=O)(=O)c1cccc(-c2nnc(SCc3nc4ccccc4s3)o2)c1	-0.6	-4.6	-0.9	2.1	0.6
COc1ccc(S[C@]2(C(=O)N3CCN(c4ncccn4)CC3)CC(=O)N(c3ccc(Cl)cc3)[C@@H]2c2ccc(OC)cc2)cc1	nt	nt	-1.1	-3.4	nt
CCNC(=O)N1CCN(c2ccc(N3CCN(Cc4ccccc4)[C@@H](C)C3)c(C)c2)[C@@H](C)C1	nt	nt	8.6	2.6	1.6
COc1ccc(NS(=O)(=O)c2cccc(C(=O)NN=Cc3ccc(OC)cc3OC)c2)cc1	-0.9	0.4	-1.8	-7.7	1.5
COc1cc(/C=N/Nc2nc3ccccc3o2)cc(OC)c1O	-1.7	-12.6	-8.3	5.7	4.6*
O=c1c2c3nc4ccccc4nc3n(Cc3ccccc3)c2ncn1Cc1ccco1	-2.6	-1.6	47.9*	46.1*	1.4
COc1cc(C(=O)Nc2cccc(S(=O)(=O)N3CCCC3)c2)c([N+](=O)[O-])cc1OC	-2.3	-2.1	-0.1	-1.4	4.6*
Cc1ccc(C2(c3ccccc3)NC(=O)N(CC(=O)NCc3ccco3)C2=O)cc1C (stereo not given)	-2.0	-13.8	-10.3	-4.1	0.1
O=[N+]([O-])c1c(Nc2ccccc2O)cc(Cl)c2nonc12	-10.8	-1.6	42.4*	39.6	-0.1
Clc1cccc(-c2ccc(/C=N/n3cnnc3)o2)c1	5.0	-12.0	-4.4	-2.7	4.6*
CCOC(=O)[C@]12CCCCC/C=C\1N(CCc1ccc(Cl)cc1)C(=O)[C@H]2CC(=O)NCc1ccccc1	nt	nt	-5.8	-5.3	nt
CN(C)c1cccc(/C=C2\CC3(OC(=O)c4ccccc4)CCCN2C3)c1 (stereo not given)	nt	nt	-16.8	-3.7	nt
COc1cccc(/C=N/NC(=O)c2[nH]c(C)c(C(=O)N/N=C/c3cccc(OC)c3O)c2C)c1O	4.0	-8.2	-0.6	-2.6	5.0*
